Structures are written as SMILES. Out of some 310,000 compounds screened, about 14,000 (4.5%) showed an effect of 50% or more. The effect is printed as a negative number. The sample holds strong results, similar compounds and a random draw of the others, so the mix is not that of the screen.
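Also: peak tail current of the secondary pulse compared with the same well before compound.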

The test deals with human ether-à-go-go-related gene (hERG) potassium channel (human, UniProt Q12809). In words: primary screen, population patch clamp on CHO cells stably expressing hERG; higher = less effect of the substance.
Sequence of human ether-à-go-go-related gene (hERG) potassium channel (Q12809 whole entry, looked up): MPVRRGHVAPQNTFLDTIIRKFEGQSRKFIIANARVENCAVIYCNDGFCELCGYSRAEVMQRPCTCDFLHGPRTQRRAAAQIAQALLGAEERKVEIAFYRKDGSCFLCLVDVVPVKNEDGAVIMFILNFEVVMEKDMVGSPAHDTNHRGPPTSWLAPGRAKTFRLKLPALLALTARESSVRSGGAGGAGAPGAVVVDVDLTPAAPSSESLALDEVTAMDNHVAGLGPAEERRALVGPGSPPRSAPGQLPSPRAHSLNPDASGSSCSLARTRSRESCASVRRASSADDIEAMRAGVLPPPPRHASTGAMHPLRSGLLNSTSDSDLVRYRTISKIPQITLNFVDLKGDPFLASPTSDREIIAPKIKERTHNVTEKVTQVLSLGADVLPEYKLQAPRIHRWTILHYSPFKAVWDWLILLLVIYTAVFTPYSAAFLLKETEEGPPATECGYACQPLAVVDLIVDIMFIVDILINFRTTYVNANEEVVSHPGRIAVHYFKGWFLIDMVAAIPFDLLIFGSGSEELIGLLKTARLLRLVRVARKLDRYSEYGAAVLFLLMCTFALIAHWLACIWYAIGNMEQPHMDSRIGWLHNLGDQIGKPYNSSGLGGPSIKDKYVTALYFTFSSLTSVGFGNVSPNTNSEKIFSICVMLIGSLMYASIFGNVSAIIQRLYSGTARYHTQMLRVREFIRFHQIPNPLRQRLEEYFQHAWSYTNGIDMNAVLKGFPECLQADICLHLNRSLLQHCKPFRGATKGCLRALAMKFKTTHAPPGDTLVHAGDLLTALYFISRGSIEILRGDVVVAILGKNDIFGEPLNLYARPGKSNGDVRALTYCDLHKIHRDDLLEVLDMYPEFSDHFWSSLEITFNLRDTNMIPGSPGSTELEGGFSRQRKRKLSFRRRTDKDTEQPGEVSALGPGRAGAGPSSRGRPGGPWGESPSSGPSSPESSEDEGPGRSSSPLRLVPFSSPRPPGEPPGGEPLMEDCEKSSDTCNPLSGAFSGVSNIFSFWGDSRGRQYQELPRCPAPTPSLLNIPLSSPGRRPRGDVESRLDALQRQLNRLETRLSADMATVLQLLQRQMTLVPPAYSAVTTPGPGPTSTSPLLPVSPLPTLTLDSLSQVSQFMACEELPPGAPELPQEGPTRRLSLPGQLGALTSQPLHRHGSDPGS
On to `COc1ccc(N(CC(=O)N2CCN(c3ccc(F)cc3)CC2)S(=O)(=O)c2c(C)n[nH]c2C)cc1`, for which the “hERG current change (%, negative = inhibition) at 10uM” value is -69.4%. Next, `COc1ccc(-c2cn[nH]c2-c2ccc(OCC(=O)NN)cc2O)cc1`: 17.4%; `CCOc1ccc(-n2c(COc3ccccc3)nnc2SCC(N)=O)cc1`: -13.8%. As for `COc1cccc(C(=O)N2CCN(C(=O)c3cccc(F)c3)CC2)c1`, the “hERG current change (%, negative = inhibition) at 10uM” value is given as -0.0938%. In the case of `Cc1cc(N2CCN(CC(O)C(F)(F)F)CC2)c2ccccc2n1` (stereo not drawn), the “hERG current change (%, negative = inhibition) at 10uM” value is -40.7%.

Consider `O=C1CC2(CCCCC2)Oc2ccccc21`, for which the “hERG current change (%, negative = inhibition) at 10uM” value is listed as 14.4%. Regarding `O=C(c1cccc(C(F)(F)F)c1)C1CCCN(Cc2cccn2-c2ccccn2)C1` (stereo not drawn), the “hERG current change (%, negative = inhibition) at 10uM” value is on record as -83.5%. Next, `O=C(CN1CCN(CC(=O)c2ccc(F)cc2)CC1)Nc1ccccc1Cl`: -68.9%; `CCc1c(C)nc2ncnn2c1N1CCCC(C(=O)NCc2cccs2)C1` (stereo not drawn): -19.1%; `COc1cc(-c2nn3c(-c4cccc(C)c4)nnc3s2)cc(OC)c1OC`: 13.1%. Regarding `COC(=O)c1cccc(CSc2nnc(C)s2)c1`, the “hERG current change (%, negative = inhibition) at 10uM” value was -1.67%. Next, `O=C(c1cn(Cc2ccccc2)nc1-c1cccnc1)N1CCN(Cc2ccccc2)CC1`: -33.5%; `Cc1cccc(OCC(=O)NNC(=O)c2cc3ccccc3oc2=O)c1`: -9.32%; `CCN1CCN(C(c2cccs2)C(C)NC(=O)c2ccccc2)CC1` (stereo not drawn): -1.79%. The value for `Cc1ccc(CNC(=O)[C@@H](NC(=O)Cc2ccccc2)C(C)C)cc1` was 6.89%. Consider `CCC(C)N(C(=O)c1csnn1)C(C(=O)NC1CCCC1)c1ccc(F)cc1` (stereo not drawn), for which the “hERG current change (%, negative = inhibition) at 10uM” value was 0.39%.

As to `CC(=O)c1c(C)n(CCc2ccc(Cl)cc2)c2ccc(O)cc12`, the “hERG current change (%, negative = inhibition) at 10uM” value worked out at 20.8%. Next, `O=C(Cc1ccccc1F)OCC(=O)N1CCN(C(=O)c2ccco2)CC1`: -22.6%. Turning to `C[C@]12CCC3C(CC[C@H]4CC(O)CC[C@]34C)C1CC/C2=N/NC(=O)c1ccncc1` (stereo partly drawn), the “hERG current change (%, negative = inhibition) at 10uM” value was -10.8%. Next, `O=C1[C@H]2[C@H](C=CC[C@H]2C(=O)N2CCOCC2)CCN1Cc1ccc(Cl)c(Cl)c1`: -3.89%.

`CC(NC(=O)C(=O)NCCN1CCN(C(=O)c2ccc([N+](=O)[O-])cc2)CC1)c1ccccc1` (stereo not drawn): the “hERG current change (%, negative = inhibition) at 10uM” value is reported as -75.1%.

Consider `Cl.O=C(CN1CCN(c2ccc(F)cc2)CC1)NCc1cccs1`, for which the “hERG current change (%, negative = inhibition) at 10uM” value stood at -15.4%. Consider `COc1ccc(C(CCN(Cc2ccc(OC)c(OC)c2)C(C)=O)C(C)C)cc1` (stereo not drawn), for which the “hERG current change (%, negative = inhibition) at 10uM” value is -52.3%. Take `CC(C)CN1CCN(Cc2cccc3ncccc23)CC1CCO` (stereo not drawn): the “hERG current change (%, negative = inhibition) at 10uM” value is recorded as -2.49%. Regarding `C=CCN(c1ccc(Br)cc1C(=O)OC)S(C)(=O)=O`, the “hERG current change (%, negative = inhibition) at 10uM” value is 0.801%. As to `CN(CCc1cnn(C)c1)Cc1cn[nH]c1-c1ccc(-c2ccccc2)cc1`, the “hERG current change (%, negative = inhibition) at 10uM” value is -66.6%. The value for `COC(=O)c1ccc(N2C(=O)CC(N3CCN(c4ccccc4)CC3)C2=O)cc1` (stereo not drawn) was 11.1%; that for `CN(CCCNC(=O)CSc1cc(=O)n(C)c2ccc(Cl)cc12)Cc1ccccc1` was -61.2%.

Consider `Cc1cc(-c2ccccc2)cc(C)[n+]1Cc1ccccc1.[O-][Cl+3]([O-])([O-])[O-]`, for which the “hERG current change (%, negative = inhibition) at 10uM” value was found to be 5.38%. Consider `O=C(NCc1ccco1)c1cccn2c(=O)c3c4c(sc3nc12)CCCC4`, for which the “hERG current change (%, negative = inhibition) at 10uM” value is 13.6%. As to `NC(=O)CC(NC(=O)c1cccc(Br)c1)c1ccc(NCC2CC2)c([N+](=O)[O-])c1` (stereo not drawn), the “hERG current change (%, negative = inhibition) at 10uM” value is given as -65.4%. Next, `Cc1ccc2oc(=O)c3cnn(CC(=O)N(CCN(C)C)Cc4ccco4)c3c2c1`: -25.7%; `CC(=O)NCCn1c(SCC(=O)c2ccccc2)nc2ccccc2c1=O`: -29.9%. The value for `Clc1ccc(OCC#CCN2CCCCCC2)cc1.O=C(O)C(=O)O` was -34.7%; that for `O=C(Nc1ccc(Cl)cc1)C1C2C=CC3(O2)C1C(=O)N(CCN1CCCCC1)C3C(=O)NC1CCCCC1` (stereo not drawn) was -44.1%. In the case of `COC(=O)c1ccsc1NC(=O)CS(=O)(=O)c1ccccc1`, the “hERG current change (%, negative = inhibition) at 10uM” value is given as -10.1%. Turning to `COc1ccc(S(=O)(=O)Nc2ccccc2C)cc1`, the “hERG current change (%, negative = inhibition) at 10uM” value was 0.614%. The value for `Fc1ccc(C[n+]2c(-c3ccccc3)cc(-c3ccccc3)cc2-c2ccccc2)cc1.[O-][Cl+3]([O-])([O-])[O-]` was -71.5%; that for `CC(C)C[C@H](NC(=O)c1cc2cc(Cl)ccc2n1C)C(=O)N1CCC(C(=O)O)CC1` was 13.5%; that for `Cc1ccc(S(=O)(=O)CCC(=O)OCC(=O)N2c3ccccc3CC2C)cc1` (stereo not drawn) was 13%. Next, `CCCN1Cc2cccc(C(=O)NC(CC(=O)OCC)c3ccc(OCC)c(OC)c3)c2C1=O` (stereo not drawn): -31.2%; `Fc1ccccc1Nc1ncnc2c1nnn2Cc1ccccc1`: -20%; `CCOC(=O)N1CCN(C(=O)/C=C/c2ccc(OC)cc2)CC1`: -17.8%. The value for `COc1ccccc1C(=O)NNC(=O)C1CC=CCC1` (stereo not drawn) was 18.7%. For `C=CCNC(=O)/C=C/c1cccs1`, the “hERG current change (%, negative = inhibition) at 10uM” value is reported as 16.4%. The value for `CC(C)CCNC(=O)CCc1nnc2n(CCCOC(C)C)c(=O)c3ccccc3n12` was -26.7%; that for `Cc1ccc(CN2CCC(n3nccc3NC(=O)C3CCOC3)CC2)cc1C` (stereo not drawn) was -20.5%. Next, `Cc1ccc(-c2c(C)sc3nc(CN4CCN(CC(=O)NC5CC5)CC4)[nH]c(=O)c23)cc1`: -71.5%. The value for `COc1ccc2sc(N(CCCN(C)C)C(=O)c3ccc(S(=O)(=O)N4CCCc5ccccc54)cc3)nc2c1.Cl` was -14.4%.

As for `CN(C)CCCN(C(=O)COc1ccc(Cl)cc1)c1nc2c(F)cccc2s1.Cl`, the “hERG current change (%, negative = inhibition) at 10uM” value is reported as -67.1%.

For the compound `COS(=O)(=O)[O-].C[N+]1(C)CCC(=C(c2ccccc2)c2ccccc2)CC1`, the “hERG current change (%, negative = inhibition) at 10uM” value is -71%. The value for `CCOc1cccc(=O)c2c(C)n(CC(=O)c3ccccc3)c(C)c12` was -6.91%. With `CC(=O)Nc1ccc(NC(=O)c2c(-c3ccccc3)noc2C)cn1`, the “hERG current change (%, negative = inhibition) at 10uM” value was 15.9%.

For `N#CCC(=O)N/N=C/c1ccc(N2N=C(c3ccccc3)CC2c2ccccc2)cc1` (stereo not drawn), the “hERG current change (%, negative = inhibition) at 10uM” value is reported as 25%. Next, `CCCN1CCC(=O)N([C@H](CSc2ccccc2)c2ccccc2)CC1`: -77.2%; `CC(C)(C)OC(=O)N1CCC(c2c(C(=O)NC3CC3)cnn2-c2ccccc2)CC1`: -22.9%. Next, `O=C(NCCSCc1ccc(Cl)cc1Cl)c1ccc(CN2CCOCC2)cc1`: -54.6%.

Source of the values: PMC4336329 (PLoS ONE, 2015).
